High-throughput results (PubChem BioAssay)
The list is not random: actives were taken first. Their share in the collection is about 6.3%.
TGFb inhibitor – qHTS for Inhibitors of TGF-b; HepG2 CAGA-GFP TGF-b/SMAD3 reporter, GFP fluorescence, 18 h; TGF-beta stimulated, 500 pg/mL final; 410,000 compounds, 1.2% hits; Potency, µM (series often up to 46.1 µM), inactives show at the highest dose activity, negative = inhibition, hits mostly inhibitors; further: on the % scale 0 is the no-effect control and ±100 the full control effect; nearly all actives have a fitted effect of over 65% in size
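TGF-beta reporter screen: HEPG2 CAGA-GFP, 1% FBS, 500 pg/mL TGF-beta final, 18 h; per-cell GFP summed per well; curves fitted and categorized by class.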
RORg inh – qHTS for inhibitors of ROR gamma transcriptional activity; AID 2551, 2010; Nuclear receptor ROR-gamma (Mus musculus), P51450; Drosophila S2 Gal4-RORgamma UAS-luciferase reporter, 20 h; Potency, µM (series often up to 53.6 µM), inactives show top-dose activity change, negative = inhibition, most hits filed as inhibitors; 310,000 compounds, 5.4% hits; further: on the % scale 0 is the no-effect control and ±100 the full control effect; nearly all actives have a fitted effect of over 60% in size
Target sequence (P51450 whole entry, looked up, the tested form may be a part): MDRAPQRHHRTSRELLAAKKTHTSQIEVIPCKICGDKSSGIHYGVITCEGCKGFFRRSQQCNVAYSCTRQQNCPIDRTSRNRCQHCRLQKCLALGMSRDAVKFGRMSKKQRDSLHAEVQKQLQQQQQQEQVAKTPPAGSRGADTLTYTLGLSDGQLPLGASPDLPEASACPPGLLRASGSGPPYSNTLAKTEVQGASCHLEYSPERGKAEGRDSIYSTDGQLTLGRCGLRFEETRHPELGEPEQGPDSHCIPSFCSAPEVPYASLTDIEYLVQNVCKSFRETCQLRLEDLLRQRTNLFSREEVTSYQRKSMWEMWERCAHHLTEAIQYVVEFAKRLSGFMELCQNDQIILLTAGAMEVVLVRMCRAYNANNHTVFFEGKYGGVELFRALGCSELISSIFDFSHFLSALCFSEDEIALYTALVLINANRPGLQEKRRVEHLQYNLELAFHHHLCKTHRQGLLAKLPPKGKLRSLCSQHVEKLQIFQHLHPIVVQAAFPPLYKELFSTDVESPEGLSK
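Drosophila Schneider cells stably carrying a metallothionein-driven Gal4 DBD–ROR gamma fusion and a UAS-Photinus luciferase reporter were exposed to compound for 1 hr, then induced with copper sulfate (700 uM final) for 20 hr at ambient temperature before luminescence reading.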
HepG2 tox – qHTS for Inhibitors of TGF-b: Cytotox Counterscreen; HepG2 CAGA-GFP viability, ATP luminescence, 18 h; Potency, µM (top dose mostly 46.1 µM), for the others: top-dose activity change, negative = cytotoxicity, actives largely listed as cytotoxic; 410,000 compounds, 0.76% hits; AID 588856, 2011
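CellTiter-Glo luminescence gave cytotoxicity after 18 hours at 37 degrees C. The cells were HepG2 CAGA-GFP in 1% FBS DMEM, stimulated with 500 pg/mL TGF-beta after compound addition. %Activity was normalised to no-cell wells (complete cell-killing) and DMSO (no toxicity), and curves were fitted and classified.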
ATXN viability – Viability Counterscreen for Primary qHTS for Inhibitors of ATXN expression. S2 cells (HEK-293 line with an ATXN2-luciferase reporter) viability, CellTiter-Fluor protease fluorescence, 24 h. Potency, µM (titrated, usually from 56.7 µM), usual class: cytotoxic. 400,000 compounds, 0.49% hits. AID 651635, 2014; further: nearly all actives have a fitted effect of over 40% in size
ATXN2 expr inh – Primary qHTS for Inhibitors of ATXN expression | HEK-293 ATXN2-luciferase reporter, luminescence, 24 h | Potency, µM (highest dose often 57 µM), for the others: top-dose activity change, negative = inhibition, most hits filed as inhibitors | 360,000 compounds, 0.72% hits | AID 1745845, 2022; further: on the % scale 0 is the no-effect control and ±100 the full control effect; nearly all actives have a fitted effect of over 55% in size
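qHTS (up to 57 uM final) was run with 24 h compound exposure of reporter cells at 37 °C. Each well was multiplexed: SteadyGlo luminescence measured ATXN2-luciferase expression after a fluorogenic Gly-Phe-AFC viability readout (25 uM final).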
VP16 counter – VP16 counterscreen qHTS for inhibitors of ROR gamma transcriptional activity | Potency, µM (highest dose often 53.6 µM), inactives show top-dose activity, negative = inhibition, most hits filed as inhibitors | 310,000 compounds, 3.5% hits | Drosophila S2 Gal4-VP16 UAS-luciferase, luminescence, 20 h;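 further: Gal4-VP16 expression switched on by copper sulfate through the metallothionein promoter; on the % scale 0 is the no-effect control and ±100 the full control effect; nearly all actives have a fitted effect of over 50% in size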
Starred values were filed as active, the others as inactive; i = inactive; ? = inconclusive; nt = not tested or not shown; ! = a repeat was not active; [ ] = dose if it differs, or a comment. The call rests on the fitted dose curve; in most records, active means well fitted curve in the direction sought with a large enough effect; inconclusive means small, poorly fitted or top-dose-only effect, or another doubt; inactive means no such curve, though single readings can be large; an effect the other way counts as inactive or inconclusive. Potency means the concentration at half of the fitted maximal effect.

SMILES | TGFb inhibitor | RORg inh | HepG2 tox | ATXN viability | ATXN2 expr inh | VP16 counter
COc1ccc(/C=C/C(=O)Nc2ccccc2C(=O)O)cc1 | 0% | 7.9µM* | -17% | i | ? | 10µM*
CN(C(=O)c1cc2n(n1)C(C(F)(F)F)CC(c1ccco1)N2)c1ccc(OC(F)(F)F)cc1 (centres undefined) | -9% | ? | -43% | i | -15% | 18µM*
O=C(CNC(=O)c1ccc(Br)o1)NCC1COc2ccccc2O1 (centres undefined) | 8% | nt | 1% | i | nt | nt
O=C(Nc1nnc(-c2ccco2)o1)c1ccc(Cl)s1 | -16% | 2µM* | -1% | i | -5% | 0.63µM*
COC(=O)c1cc(O)cc(OC)c1C(=O)c1c(O)cc(C)cc1O | ? | -23% | -11% | i | -10% | ?
CC(C)COc1ccc(C(=O)Nc2ncn[nH]2)cc1 | -2% | 2.8µM* | -2% | i | 40% | 3.5µM*
COc1ccccc1-c1c(C)nn2c(N3CCCCCC3)cc(C)nc12 | 11µM* | 16µM* | -41% | ? | ? | 20µM*
COc1ccc(-c2cn[nH]c2-c2ccc(OC)cc2O)cc1 | ? | ? | -33% | i | 2% | 20µM*
Cc1csc2ncnc(NNC(=O)c3ccc(Cl)cc3)c12 | ? | 1.8µM* | -51% | ? | ? | 4.5µM*
Cc1ccc2oc(-c3ccc(NC(=O)CC(C)C)cc3)nc2c1 | 0% | 0.28µM* | -19% | i | 7% | 1.1µM*
COc1cccc(C(=O)Nc2nc(SCc3ccc(Cl)cc3)n[nH]2)c1 | 0% | -4% | 16µM* | i | 20% | 11%
Cc1cc(NC(=O)c2ccc(C)c([N+](=O)[O-])c2)no1 | 0% | 6.3µM* | -2% | i | 18% | -11%
N=c1n(CCN2CCCCC2)c2ccccc2n1CC(O)COc1ccc(Cl)cc1Cl (centres undefined) | 7.1µM* | nt | 10µM* | nt | nt | nt
O=[N+]([O-])c1ccc(Nc2nc(NCCN3CCOCC3)nc(Nc3ccc(Cl)cc3)n2)cc1 | ? | nt | -77% | nt | nt | nt
Cc1ccc(C)c(NC(=O)CSc2ccc3nc(-c4ccccc4)cn3n2)c1 | 13% | nt | 5% | i | 29% | nt
CCOc1cc(CNCCO)cc(Br)c1OCc1ccc(Cl)cc1Cl | ? | 17% | 16µM* | nt | 20µM* | ?
O=C(NC(=S)NCc1ccco1)c1cccc(Cl)c1 | nt | 6.3µM* | nt | nt | nt | 8.9µM*
CC(=O)Nc1ccc(S(=O)(=O)Oc2ccccc2N2C(=O)C3C4CCC(C4)C3C2=O)cc1 (centres undefined) | -9% | 39% | -32% | i | 69% | 2%
COc1ccc(C(=O)NC(=S)NCc2ccc(-c3nc4ccccc4o3)cc2)cc1OC | -2% | 1.3µM* | -3% | ? | -17% | 2.5µM*
C=CCNc1nc(Nc2ccccc2F)nc(OCC)n1 | 0% | 13µM* | -3% | i | 44% | 11%[10 µM]
O=C(Nc1nc2ccccc2s1)c1cnccn1 | -5% | 3.2µM* | -35% | i | -24% | 5µM*
COc1ccc(-n2ccn(CC(=O)NCCc3ccccc3)c(=O)c2=O)cc1OC | -9% | nt | 3% | nt | nt | nt
Cc1ccc(CCC(=O)Nc2nccs2)o1 | -2% | -1% | 0% | i | 20% | 28µM*
O=c1c2ccccc2sn1-c1cccc(Cl)c1 | ? | nt | -65% | 25µM* | -25% | nt
Oc1ccc(Cl)cc1C1=NNC(c2ccc(Cl)cc2)C1 (centres undefined) | ? | 8.9µM* | -25% | i | 14% | 16µM*
SMILES | TGFb inhibitor | RORg inh | HepG2 tox | ATXN viability | ATXN2 expr inh | VP16 counter
Cc1ccc(Cn2cnc3c(cnn3C(C)(C)C)c2=O)cc1F | -15% | nt | -74% | nt | nt | nt
COc1cc2c(=O)n(Cc3ccccc3)c(=O)n(CC(=O)Nc3cc(C(F)(F)F)ccc3Cl)c2cc1OC | 0% | nt | 5% | i | 2% | nt
COc1cccc(-n2c(SC)nnc2C2CCN(Cc3cccc(OC)c3O)CC2)c1 | nt | nt | nt | i | nt | nt
Cc1ccccc1NC(=O)Cn1c(=O)n(CCCCCC(=O)NCc2ccc3c(c2)OCO3)c(=O)c2sccc21 | ? | nt | -40% | nt | nt | nt
COc1ccc(CCNC(=O)Cn2cc(C(=O)c3ccccc3)c(=O)c3ccc(C)nc32)cc1OC | 25% | nt | -5% | i | -2% | nt
Cc1cccc(OCc2cc(=O)n3c4c(sc3n2)CCCC4)c1C | -4% | nt | 7% | i | 10% | nt
Cn1c(SCC(=O)NCc2ccco2)nnc1-c1ccc(NC(=O)c2ccccc2)cc1 | -26% | nt | 21% | nt | nt | nt
Oc1ccc(/C=C\c2cc(O)cc(O)c2)cc1 | nt | 3.5µM*! | nt | nt | nt | 13µM*
Cc1cccc(-c2[nH]ncc2-c2ccc3ncccc3n2)n1 | nt | nt | nt | nt | 6% | nt
COc1ccc(NC(=O)c2cc3cccc(OC)c3oc2=Nc2ccc(C(=O)O)cc2)cc1OC | 11% | 0.45µM* | -2% | ? | 2%[11.3 µM] | ?
Cc1ccc(C)c(-n2c(Cc3cccs3)n[nH]c2=S)c1 | ? | 7.1µM* | 9% | i | -4% | 3.2µM*
CC1(C(=O)NCc2ccc(F)c(F)c2)Cc2c(-c3ccccc3)ccnc2O1 (centres undefined) | 10% | nt | -21% | i | -15% | nt
CC1=C(C(=O)OC(C)C)C(c2cccs2)C(C(=O)OC(C)C)=C(C)N1 | 18µM* | 17% | -41% | i | -18% | -27%
Cc1ccc(-n2ncc(C(=O)N3CCC(c4ccccc4)C3)c2C2CCN(C(=O)OC(C)(C)C)CC2)cc1 (centres undefined) | -18% | nt | -32% | nt | nt | nt
O=c1[nH]c2ccccc2cc1-c1nnn(-c2ccc(F)cc2)n1 | -6% | -22% | 7% | i | 39% | 3%
COc1ccc(Cn2c(C(=O)O)c(CNCc3cccs3)c3ccc(C)cc32)cc1 | ? | nt | -41% | 5µM* | ? | nt
COc1cccc2cc(-c3cn4ccc(C)cc4n3)c(=O)oc12 | -13% | nt | -15% | i | 58% | nt
O=C(N/N=C/c1ccc2c(c1)OCO2)c1ccccn1 | 0% | ? | 7.1µM* | i | ? | ?
CCN1CCC(N[C@H]2C[C@@H](C(=O)NC)N(Cc3cccc4ccccc34)C2)CC1 | nt | nt | nt | i | nt | nt
COC(=O)c1ccc(NC(=S)Nc2ccc(O)cc2)cc1 | -1% | -13% | -1% | i | nt | 3%
